# Screen size: about 13,000 compounds; about 3,200 (25%) showed an effect of 50% or more. The list shows a part of the results.
# System: P. falciparum stage V gametocytes
# Set-up: BacTiter-Glo ATP luminescence viability of purified stage V gametocytes in 384-well plates, per cent inhibition versus DMSO
# Conditions: 48 h, 5 µM; inhibitor
row,Structure (SMILES),% Inhibition [%]
1,Cc1cccc(NC(=O)c2ccc(C(=O)NC3CCN(CC4CCCCC4)CC3)cc2)c1 [TCMDC-136748],-45.39
2,CC(C)CNCc1ccc(-c2ccccc2CN(C(=O)NCCc2ccccc2)C2CCN(Cc3ccccc3)CC2)cc1 [TCMDC-140609],78.77
3,CC(=O)Nc1ccc(OCCCCN(Cc2ccccc2OC(F)(F)F)c2ccc(C(F)(F)F)c(C#N)c2)c(Cl)c1 [TCMDC-132788],39.51
4,FC(F)(F)c1ccc2[nH]c(-c3ccc(-c4cccc(CNCCc5ccncc5)c4)s3)nc2c1.O=C(O)C(F)(F)F [TCMDC-132849],-1.104
5,COc1ccc(CNCc2ccc(-c3cccc(-c4nc5cccc(C)c5[nH]4)c3)cc2)cc1.O=C(O)C(F)(F)F [TCMDC-132729],40.55
6,CCCC(=O)Nc1ccc(Cl)c(NC(=O)COc2cc(C)ccc2C(C)C)c1 [TCMDC-123706],-6.515
7,CS(=O)(=O)c1ccc(CCNCc2ccc(-c3ccc(CN(C(=O)c4ccco4)C4CCN(Cc5ccccc5)CC4)cc3)nc2)cc1 [TCMDC-141510],87.45
8,Cc1nnc2c(NC(=O)NC3CCCC3)cc3cc(-c4ccc(CN(C)C)cc4)ccc3n12 [TCMDC-136487],88.82
9,c1ccc(Cn2nnnc2-c2cccc(Nc3ccnc4cc(-c5nccs5)ccc34)c2)cc1 [TCMDC-138337],1.923
10,CN(C)c1ccc(CN2CCC(CNC(=O)c3cc(-c4cccc(C(F)(F)F)c4)cs3)C2)cc1 (centres unmarked) [TCMDC-134452],29.06
11,O=C(/C=C/c1ccc(Cl)c(Cl)c1)NCCCCCN1CCCN(C(=S)Nc2cccc(Cl)c2)CC1 [TCMDC-135894],9.594
12,CCN(CC)CCN(Cc1ccc(-c2ccc(C(F)(F)F)cc2)cc1)C(=O)Cn1c(CCc2c(F)ccc(F)c2F)nc(=O)c2ccccc21 [TCMDC-140953],67.68
13,O=C(NCCCCN1CCC(O)(c2ccc3c(c2)OCO3)CC1)c1ccc(NC(=O)c2ccc(Cl)cc2)cc1 [TCMDC-138356],-1.021
14,CC(C)C[C@@H](CNC[C@H](CC(C)C)NC(=O)OC(C)(C)C)NC(=O)OC(C)(C)C [TCMDC-132080],-74.95
15,COc1ccc(-n2nc(C)cc2C(=O)NCc2ccc(-c3c(C)noc3C)cc2)cc1 [TCMDC-133779],19.66
16,COCCNC(=O)c1ccc(OC2CCN(CC(C)=Cc3ccccc3)CC2)c(Cl)c1 [TCMDC-124691],9.67
17,Nc1c2ccccc2nc2cc(C(F)(F)F)ccc12 [TCMDC-142006],51.79
18,COc1cccc(-c2ccc(C(=O)NCC3CCCN(Cc4cccc(C(F)(F)F)c4)C3)s2)c1 (stereo not drawn) [TCMDC-134361],72.66
19,Oc1ccc(Cl)cc1Nc1nc(C(F)(F)F)nc2ccccc12 [TCMDC-125147],-61.42
20,Cc1ccc2[nH]c3c(NCCN(C)C)ncnc3c2c1 [TCMDC-124581],-20.4
21,CCOc1cc(C)ccc1C1CCN(CCCCNC(=O)c2nc(-c3ccc(C(F)(F)F)cc3)[nH]c2C)CC1 [TCMDC-138585],-10.92
22,CC[C@H]1CN2CC[C@H]1C[C@H]2[C@H](O)c1ccnc2ccc(C#N)cc12 [TCMDC-138234],18.99
23,Oc1ccc(CCNc2nc(NCc3ccccc3Oc3ccc(C(F)(F)F)cc3)nc(N3CCNCC3)n2)cc1 [TCMDC-134133],-9.208
24,COc1cc(NCC(O)CNc2cc(Cl)nc3ccccc23)nc2ccccc12 (centres unmarked) [TCMDC-139359],31.96
25,Cc1cc2c(NC(=O)NC3CCN(CCc4ccccc4Cl)CC3)cccc2cn1 [TCMDC-141800],-1.237

row,Structure (SMILES),% Inhibition [%]
1,CCC(C)NC(=O)CN1CN(c2ccccc2)C2(CCN(C(=O)c3ccc(C(C)(C)C)cc3)CC2)C1=O (centres unmarked) [TCMDC-125176],-75.94
2,CN(C)CCOc1cc(NC(=O)Nc2ccc3c(c2)CCCC3=O)ccc1I [TCMDC-139187],-8.397
3,FC(F)(F)c1ccc2nc(-c3cccc(-c4cccc(CN5CCN(c6ccncc6)CC5)c4)c3)[nH]c2c1 [TCMDC-132911],-29.28
4,CN1CCCN(Cc2cccc(-c3ccc(NS(=O)(=O)c4cccc5cccnc45)cc3)c2)CC1 [TCMDC-136481],100.2
5,CC(C)CNCc1cccc(-c2ccccc2CN(C(=O)NCCc2ccccc2)C2CCN(Cc3ccccc3)CC2)c1 [TCMDC-140608],89.6
6,CCOC(=O)C1=C(C)NC2=C(C(=O)CC(C)(C)C2)C1c1ccc(Cl)cc1 (centres unmarked) [TCMDC-123497],10
7,CCCCc1ccc(S(=O)(=O)Nc2ccc3c(c2)CCN(Cc2c[nH]c4cnccc24)CC3)cc1 [TCMDC-136797],-5.765
8,O=C1OC2(CCN(C(=O)c3ccc(-n4cnnn4)cc3)CC2)CN1Cc1ccc(Cl)c(Cl)c1 [TCMDC-136544],34.85
9,Cn1cnc(-c2ccc3c(c2)CCN(CCC2CCC(NC(=O)/C=C/c4ccc(F)cc4)CC2)CC3)c1 (centres unmarked) [TCMDC-140338],59.86
10,CCc1ccc(NC(=O)c2ccc(CN3CCCN(CCC(C)C)CC3)cc2)cc1 [TCMDC-136448],-6.236
11,Cc1cc(C)n2nc(C(=O)Nc3cc(C(F)(F)F)ccc3N3CCOCC3)nc2n1 [TCMDC-123614],4.468
12,Cc1csc2nc(C(C)c3ccc(NC(=O)c4cccs4)cc3)oc(=O)c12 (stereo not drawn) [TCMDC-139034],5.722
13,Cc1ccc(C(C)C)cc1CON1C(N)=NC(N)=NC1(C)C [TCMDC-131323],26.53
14,CCCCN1CC[C@@H](CCC(O)c2ccnc3ccc(OCCC(C)C)cc23)[C@@H](CC)C1 (some centres unmarked) [TCMDC-131481],66.25
15,CC1CCCCC1N(C)C1CCN(CCCNC(=O)C=Cc2ccccc2Cl)CC1 (stereo not drawn) [TCMDC-124442],1.29
16,COCCN(CCOC)c1ncc(-c2ccsc2)c(-c2nc(C)c(C)s2)n1 [TCMDC-125355],81.41
17,Cc1cc(N[C@@H](Cc2ccccc2)C(=O)NCc2cccc(F)c2)nc(NCCc2ccc(F)cc2)n1 [TCMDC-134785],98.48
18,CC1(C(=O)Nc2ccc([N+](=O)[O-])cc2O)CC2c3ccccc3C1c1ccccc12 (stereo not drawn) [TCMDC-124076],-1.633
19,OC1CCN(c2cc(-c3ccccn3)nc(-c3ccccn3)n2)CC1 [TCMDC-123786],41.56
20,CC[C@H]1CN2CC[C@H]1C[C@H]2[C@H](O)c1cc(-c2ccc3ccccc3c2)nc2ccc(OC)cc12 [TCMDC-141213],91.14
21,COc1ccc(-c2cccc(NC(=O)c3ccc(C#N)cc3)c2)cc1CN1CCCC1 [TCMDC-132611],11.39
22,CN1CCCN(c2ccnc3cc4c(cc23)N(C(=O)c2ccc(Cl)cc2Cl)CC4)CC1 [TCMDC-140241],126.7
23,Oc1ccc(Cc2ccccc2)cc1CNC1CCCCC1 [TCMDC-137598],6.281
24,Cc1ccc(NC(=O)Nc2ccc(Cl)cc2)cc1-c1ccc(C(=O)Nc2ccncc2)cc1 [TCMDC-133702],-59.17
25,Cc1c(C(C)(C)C)ccc2nc(N)nc(N)c12 [TCMDC-137831],-39.39

row,Structure (SMILES),% Inhibition [%]
1,CCCCNCc1ccc(-c2nc(CN(C(=O)Nc3cc([N+](=O)[O-])ccc3F)C3Cc4ccccc4C3)cs2)cc1 [TCMDC-141640],54.3
2,COC(=O)c1ccc(C(=O)NCCCCN2CCC(c3ccc4c(c3OC)CCCC4)CC2)cc1-c1ccc(C(F)(F)F)cc1 [TCMDC-138705],-64.43
3,CC[C@H]1CN2CC[C@@H]1C[C@H]2[C@H](O)c1cc(-c2cc(Cl)cc(Cl)c2)nc2ccc(OC)cc12 [TCMDC-141351],45.7
4,COc1ccccc1CCNc1nc(C)cc(N[C@@H](CC(C)C)C(=O)NCc2cccs2)n1 [TCMDC-134806],64.45
5,CS(=O)(=O)c1ccc(OCCCN(Cc2ccccc2C(F)(F)F)c2ccc(C#N)c(C(F)(F)F)c2)cc1 [TCMDC-135467],19.91
6,FC(F)(F)c1ccc2nc(-c3ccc(-c4ccc(CNCCN5CCNCC5)cc4)cc3)[nH]c2c1 [TCMDC-132865],81.47
7,COc1cccc(CN2CCCN(Cc3cccc(NC(=O)c4ccc(Cl)c(Cl)c4)c3)CC2)c1 [TCMDC-141830],58.26
8,Cc1cc(CN2CC[C@H](NC(=O)c3ccc(Cl)c(Cl)c3)C2)ccc1OCCCN(C)C [TCMDC-140278],26.92
9,CCc1c[nH]c2c(N3CCCS3(=O)=O)cc(C(=O)N[C@@H](Cc3ccccc3)[C@H](O)CNC(C)(C)CCCC(C)C)cc12 [TCMDC-135168],100.1
10,COc1ccc2[nH]cc(C3CCN(CCCCNC(=O)c4ccc(NC(=O)c5ccc(Cl)cc5)cc4)CC3)c2c1 [TCMDC-138328],-10.4
11,NC1=NC2(CCCCC2)N(Cc2ccc(Cl)c(Cl)c2)C(N)=N1 [TCMDC-136304],-26.78
12,O=C(NCCCNc1ccc2ccccc2n1)c1cc2c(Cl)cc(Cl)cc2[nH]1 [TCMDC-140378],3.853
13,O=C(c1ccc(O)c(-c2cc(Cl)cc(Cl)c2)c1)N(CCO)CCO [TCMDC-140160],-5.034
14,Brc1ccccc1CNc1ccnc(NCCn2ccnc2)n1 [TCMDC-134666],85.3
15,CN1CCN(c2ccnc3ccc(NC(=O)Nc4cccc5c(-c6ccncc6)cccc45)cc23)CC1 [TCMDC-139252],-0.3523
16,CC1CCN(Cc2cccc(C(=O)NCc3ccc(F)c(-c4cccc(CN5CCN[C@@H](C)C5)c4)c3)c2)CC1 [TCMDC-136206],100.7
17,N#Cc1cccc(Nc2nccc(NCC(O)c3ccccc3C(F)(F)F)n2)c1 (centres unmarked) [TCMDC-136576],-28.54
18,Nc1nccc2ccc(-c3cccc4ncccc34)cc12 [TCMDC-133424],95.32
19,C=CCOC(=O)N1CCC(CNCc2cccc(-c3ccc(-c4nc5ccccc5[nH]4)s3)c2)C1.O=C(O)C(F)(F)F (centres unmarked) [TCMDC-133036],38.09
20,CCCCCCCSc1ccc(CC(C)NCC(O)c2cccc(Cl)c2)cc1 (centres unmarked) [TCMDC-131493],21.35
21,CCOc1ccc(-c2nonc2NC(=O)c2ccccc2F)cc1OCC [TCMDC-125206],57.11
22,CC[C@H](C)CNC(=O)c1ccnc(-c2cccc(CN3CCC(N4CCCC4)CC3)c2)c1 [TCMDC-134244],20.81
23,CCc1ccc(-n2c(=O)c3cccnc3n2CC(=O)NC2CCCC2)cc1 [TCMDC-125158],-2.653
24,CC(C)c1ccc(NC(=O)Nc2ccc(Cn3ncc(N4CCCNCC4)c(Cl)c3=O)cc2)cc1 [TCMDC-133325],-40.87

# Reference: paper PMC4552634, “A New Set of Chemical Starting Points with Plasmodium falciparum Transmission-Blocking Potential for Antimalarial Drug Discovery” (PLoS ONE, 2015)
